34 molecules from ChEMBL document CHEMBL1961873, “Compounds: GSK PKIS; Assays: Nanosyn kinase panel” (2012) can be followed below.

The target of test [1] is RAF proto-oncogene serine/threonine-protein kinase (Homo sapiens) (UniProt P04049). The conditions noted are these: at 1 µM.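 Note: values are the mean percent inhibition of CRAF.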
In test [2] the target is T1, Interleukin-1 receptor-associated kinase 4 (Homo sapiens) (UniProt Q9NWZ3).
T1 sequence (whole entry): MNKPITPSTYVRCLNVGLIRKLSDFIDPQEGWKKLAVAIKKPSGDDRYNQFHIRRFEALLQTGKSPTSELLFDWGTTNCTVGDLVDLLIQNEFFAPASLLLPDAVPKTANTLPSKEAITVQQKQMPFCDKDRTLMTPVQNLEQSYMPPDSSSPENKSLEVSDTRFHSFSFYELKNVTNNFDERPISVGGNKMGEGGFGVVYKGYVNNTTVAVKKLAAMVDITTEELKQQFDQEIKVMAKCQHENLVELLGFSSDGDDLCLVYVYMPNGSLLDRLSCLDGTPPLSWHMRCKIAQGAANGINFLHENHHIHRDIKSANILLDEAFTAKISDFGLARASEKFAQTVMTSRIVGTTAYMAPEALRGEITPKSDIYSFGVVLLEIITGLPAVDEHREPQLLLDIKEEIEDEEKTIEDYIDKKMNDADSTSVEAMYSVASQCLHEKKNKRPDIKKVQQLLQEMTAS
The conditions noted are these: at 0.1 µM.

In test [3] the target is T1, Interleukin-1 receptor-associated kinase 4 (Homo sapiens). The conditions noted are these: at 1 µM.
Test [4] concerns the target Leucine-rich repeat serine/threonine-protein kinase 2 (Homo sapiens) (UniProt Q5S007). The conditions noted are these: at 0.1 µM.
For test [5] the target is unchanged. The conditions noted are these: at 1 µM.
The subject of test [6] is Leucine-rich repeat serine/threonine-protein kinase 2 (Homo sapiens), Q5S007 [G2019S]. The conditions noted are these: at 0.1 µM.
Test [7] shares this test system. The conditions noted are these: at 1 µM.

Chain of RAF proto-oncogene serine/threonine-protein kinase (Homo sapiens) (P04049 whole entry): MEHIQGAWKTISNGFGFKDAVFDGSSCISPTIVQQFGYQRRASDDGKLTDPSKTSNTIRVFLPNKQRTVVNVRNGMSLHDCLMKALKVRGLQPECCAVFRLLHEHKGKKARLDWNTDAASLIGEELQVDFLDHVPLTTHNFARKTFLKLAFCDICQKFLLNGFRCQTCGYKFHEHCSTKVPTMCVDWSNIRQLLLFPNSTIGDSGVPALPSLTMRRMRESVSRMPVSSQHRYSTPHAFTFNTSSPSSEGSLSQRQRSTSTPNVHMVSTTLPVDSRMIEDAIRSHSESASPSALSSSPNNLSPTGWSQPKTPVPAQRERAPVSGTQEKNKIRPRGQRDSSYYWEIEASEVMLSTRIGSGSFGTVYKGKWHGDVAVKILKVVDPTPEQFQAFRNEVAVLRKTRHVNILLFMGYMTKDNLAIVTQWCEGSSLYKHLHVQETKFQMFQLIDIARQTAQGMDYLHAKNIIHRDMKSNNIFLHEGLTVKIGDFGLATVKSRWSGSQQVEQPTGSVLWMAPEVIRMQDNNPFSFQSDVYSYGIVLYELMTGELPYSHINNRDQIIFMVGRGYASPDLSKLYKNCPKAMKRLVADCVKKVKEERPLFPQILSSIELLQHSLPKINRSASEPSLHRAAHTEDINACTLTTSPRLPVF
Chain of Leucine-rich repeat serine/threonine-protein kinase 2 (Homo sapiens) (Q5S007 whole entry): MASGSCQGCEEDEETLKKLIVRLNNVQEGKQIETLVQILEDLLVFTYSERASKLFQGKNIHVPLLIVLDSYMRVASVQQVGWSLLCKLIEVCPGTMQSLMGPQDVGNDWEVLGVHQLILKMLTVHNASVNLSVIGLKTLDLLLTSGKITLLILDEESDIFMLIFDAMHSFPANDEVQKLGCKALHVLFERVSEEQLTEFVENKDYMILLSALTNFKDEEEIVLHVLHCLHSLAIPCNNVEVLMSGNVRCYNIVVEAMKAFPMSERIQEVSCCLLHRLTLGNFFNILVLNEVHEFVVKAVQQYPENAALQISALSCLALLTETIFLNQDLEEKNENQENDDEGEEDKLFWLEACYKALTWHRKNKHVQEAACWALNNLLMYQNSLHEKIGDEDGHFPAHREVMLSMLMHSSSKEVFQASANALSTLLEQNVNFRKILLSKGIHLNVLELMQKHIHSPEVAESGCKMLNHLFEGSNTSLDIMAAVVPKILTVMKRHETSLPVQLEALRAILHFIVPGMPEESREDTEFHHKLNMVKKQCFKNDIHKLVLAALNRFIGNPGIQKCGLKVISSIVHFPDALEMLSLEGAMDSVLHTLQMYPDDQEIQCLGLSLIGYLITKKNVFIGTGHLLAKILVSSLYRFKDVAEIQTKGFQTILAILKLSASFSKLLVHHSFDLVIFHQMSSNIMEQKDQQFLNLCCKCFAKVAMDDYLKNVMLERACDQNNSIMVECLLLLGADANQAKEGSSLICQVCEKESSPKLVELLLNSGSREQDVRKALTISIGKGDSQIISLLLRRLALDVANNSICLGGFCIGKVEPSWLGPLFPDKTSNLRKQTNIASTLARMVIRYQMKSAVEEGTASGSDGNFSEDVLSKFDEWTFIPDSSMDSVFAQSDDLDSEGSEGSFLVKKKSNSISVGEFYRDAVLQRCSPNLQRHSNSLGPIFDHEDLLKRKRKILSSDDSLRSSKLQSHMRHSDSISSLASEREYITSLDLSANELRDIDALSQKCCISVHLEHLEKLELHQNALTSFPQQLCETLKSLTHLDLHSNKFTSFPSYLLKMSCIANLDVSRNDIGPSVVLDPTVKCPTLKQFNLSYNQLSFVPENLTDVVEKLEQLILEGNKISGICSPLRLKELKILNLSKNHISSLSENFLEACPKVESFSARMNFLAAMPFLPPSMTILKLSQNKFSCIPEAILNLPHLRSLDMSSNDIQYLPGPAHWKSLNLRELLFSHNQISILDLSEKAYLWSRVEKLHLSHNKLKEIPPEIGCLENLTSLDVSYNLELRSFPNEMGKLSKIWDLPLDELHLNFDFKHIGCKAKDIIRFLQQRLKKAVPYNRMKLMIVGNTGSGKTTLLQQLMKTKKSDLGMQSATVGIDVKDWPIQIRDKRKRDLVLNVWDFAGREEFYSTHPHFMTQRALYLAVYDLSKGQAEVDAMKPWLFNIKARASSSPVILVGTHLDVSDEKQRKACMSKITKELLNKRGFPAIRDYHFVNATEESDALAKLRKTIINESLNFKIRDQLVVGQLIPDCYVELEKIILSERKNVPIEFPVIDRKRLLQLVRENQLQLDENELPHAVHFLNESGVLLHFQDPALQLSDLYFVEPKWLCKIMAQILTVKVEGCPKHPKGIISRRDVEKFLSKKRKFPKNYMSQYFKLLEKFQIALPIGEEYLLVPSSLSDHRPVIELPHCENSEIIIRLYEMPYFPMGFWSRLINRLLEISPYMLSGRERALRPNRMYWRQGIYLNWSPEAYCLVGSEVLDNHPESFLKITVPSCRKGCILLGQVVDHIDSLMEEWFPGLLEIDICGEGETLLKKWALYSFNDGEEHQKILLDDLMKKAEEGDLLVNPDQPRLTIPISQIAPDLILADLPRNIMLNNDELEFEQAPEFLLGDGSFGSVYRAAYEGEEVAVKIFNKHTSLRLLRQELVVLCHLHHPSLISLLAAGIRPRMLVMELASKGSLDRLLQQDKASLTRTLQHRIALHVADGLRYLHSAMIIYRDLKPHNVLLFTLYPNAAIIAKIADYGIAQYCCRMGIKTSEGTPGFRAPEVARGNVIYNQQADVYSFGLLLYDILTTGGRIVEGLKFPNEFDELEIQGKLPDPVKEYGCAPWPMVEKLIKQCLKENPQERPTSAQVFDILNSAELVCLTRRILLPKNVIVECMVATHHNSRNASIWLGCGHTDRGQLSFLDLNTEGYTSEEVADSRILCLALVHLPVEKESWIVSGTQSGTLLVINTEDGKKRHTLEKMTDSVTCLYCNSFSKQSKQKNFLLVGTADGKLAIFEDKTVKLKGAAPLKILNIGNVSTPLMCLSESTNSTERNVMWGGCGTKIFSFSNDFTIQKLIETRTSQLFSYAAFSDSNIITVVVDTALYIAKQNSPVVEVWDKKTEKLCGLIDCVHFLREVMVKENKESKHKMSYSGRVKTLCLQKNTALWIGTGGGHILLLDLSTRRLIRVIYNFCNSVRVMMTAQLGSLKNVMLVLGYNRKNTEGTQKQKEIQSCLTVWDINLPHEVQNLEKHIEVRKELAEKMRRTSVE
Chain of Leucine-rich repeat serine/threonine-protein kinase 2 (Homo sapiens), Q5S007 [G2019S] (Q5S007 whole entry G2019S): as the sequence (Q5S007 whole entry) above, with G2019S counted along it

As to `Nc1nccc(-c2c(-c3ccc(F)cc3)nn3cc(C(F)(F)F)ccc23)n1`, the inhibition (in general, the drop in the measured response relative to a control, in per cent) in test [1] is -7.59%; in test [2], 0.57%; in test [3], 0.46%; in test [4], 6.4%; in test [5] it was 7.9%; in test [6], 6.54%. In addition, the inhibition in test [7] was found to be 5.03%.

Regarding `Cc1cc(-c2ccccn2)cc(C)c1/C=C/c1cncc(-c2nn[nH]n2)c1`, the inhibition in test [1] was found to be 0.84%; in test [2], 1.97%; in test [3], 2.42%; in test [4] it was 1.5%; in test [5], 10.7%; in test [6] it was 3.32%. In addition, the inhibition in test [7] worked out at 8.55%.

Regarding `Cc1ccc(O)cc1Nc1ccnc2ccc(S(C)(=O)=O)cc12`, the inhibition worked out at 9.12% in test [1]; 4.59% in test [2]; 3.6% in test [3]; 4.8% in test [4]; 18.7% in test [5]; 12.5% in test [6]. The inhibition in test [7] was 48%.

In the case of `NC(=O)c1sc(-n2cnc3ccccc32)cc1OCc1ccccc1Br`, the inhibition was -0.55% in test [1]; 1.39% in test [2]; 2.57% in test [3]; 1.66% in test [4]; 10.8% in test [5]; 4.94% in test [6]. The inhibition in test [7] was 19.3%.

Take `CCS(=O)(=O)c1ccc(OC)c(Nc2ncc(-c3cccc(OC)c3)o2)c1`: the inhibition is -3.45% in test [1]; -4.04% in test [2]; 2.08% in test [3]; 5.57% in test [4]; 20.2% in test [5]; 7.7% in test [6]. Further, the inhibition in test [7] was 42.6%.

As for `COc1ccc2ncnc(Nc3ccc(OCc4ccccc4)cc3)c2c1`, the inhibition is 3.13% in test [2]; 0.86% in test [3]; 1.61% in test [4]; 4.95% in test [5]; 2.19% in test [6]; 13.1% in test [7].

Take `COc1cccc(-n2ncc3c(N/N=C/c4ccc(S(C)(=O)=O)cc4)ncnc32)c1`: the inhibition in test [1] is -5.96%; in test [2], -3.29%; in test [3], 1.12%; in test [4], -1.93%; in test [5] it was -1.56%; in test [6], 2.72%. Besides, the inhibition in test [7] was found to be 6.75%.

For `Cc1ccc(Nc2ccnc(Nc3cccc(C(N)=O)c3)n2)cc1O`, the inhibition is 4.38% in test [1]; -2.94% in test [2]; 6.55% in test [3]; 0.74% in test [4]; 9.44% in test [5]; 2.08% in test [6]. The inhibition in test [7] was 26.1%.

Regarding `COc1cc2ncnc(Nc3ccc4c(cnn4Cc4ccccc4)c3)c2cc1OC`, the inhibition in test [1] is -1.93%; in test [2], 0.58%; in test [3] it was 1.32%; in test [4], 3.78%; in test [5], 14.3%; in test [6], 6.86%. The inhibition in test [7] is 13.8%.

On to `C[C@@H](Oc1cc(-n2cnc3ccc(OCC4CCN(C)CC4)cc32)sc1C(N)=O)c1ccccc1C(F)(F)F`, for which the inhibition in test [1] amounted to 1.99%; in test [2] it was 0.42%; in test [3], 9.77%; in test [4], 6.53%; in test [5], 26.4%; in test [6], 7.39%. The inhibition in test [7] is 31%.

As to `CCOc1nccc2c1nc(-c1nonc1N)n2CC`, the inhibition in test [1] is 1.42%; in test [2], -2.37%; in test [3], 1.89%; in test [4], 3.98%; in test [5], 8.96%; in test [6], 5.55%. In test [7], the inhibition came to 11.8%.

Turning to `NS(=O)(=O)c1ccc(N/N=C2\C(=O)Nc3ccc(Cl)cc32)cc1`, the inhibition in test [1] is -2.46%; in test [2] it was 1.38%; in test [3] it was 1.48%; in test [4], 3.85%; in test [5], 14.7%; in test [6] it was 10.2%. In addition, the inhibition in test [7] turned out to be 49.5%.

For `COc1cc(/C=N/Nc2ncnc3c2cnn3C(C)C)ccc1O`, the inhibition in test [1] is 1.93%; in test [2], 1.12%; in test [3] it was 2.71%; in test [4] it was 2.81%; in test [5], 7.64%; in test [6], 4.77%. The inhibition in test [7] came out at 19.1%.

In the case of `CS(=O)(=O)Nc1cccc(-c2ccc3c(NC(=O)C4CC4)n[nH]c3c2)c1`, the inhibition in test [1] amounted to 16.5%; in test [2] it was 4.95%; in test [3], 0.25%; in test [4], 1.1%; in test [5], 5.23%; in test [6] it was 2.67%. The inhibition in test [7] amounted to 5.19%.

Regarding `NS(=O)(=O)c1cccc(Nc2cc(-c3ccc(F)cc3)n[nH]2)c1`, the inhibition in test [1] is -8.3%; in test [2], -1.86%; in test [3] it was 1.25%; in test [4] it was 4.6%; in test [5], 10.5%; in test [6], 5.16%. In addition, the inhibition in test [7] is 12.2%.

With `NS(=O)(=O)c1ccc(Nc2cc(-c3cccc(O)c3)n[nH]2)cc1`, the inhibition in test [1] was -1.78%; in test [2], 0.88%; in test [3] it was 2.85%; in test [4] it was 6.39%; in test [5] it was 12.4%; in test [6] it was 6.39%. In addition, the inhibition in test [7] was 17.1%.

On to `COc1cc2ncn(-c3cc(OCc4ccccc4S(C)(=O)=O)c(C#N)s3)c2cc1OC`, for which the inhibition is 2.83% in test [1]; -0.58% in test [2]; 10.8% in test [3]; 25.5% in test [4]; 83.7% in test [5]; 60.4% in test [6]. The inhibition in test [7] was determined as 61.8%.

With `Cc1nc(-c2ccccc2)n2nc(NCCCN3CCOCC3)ncc12`, the inhibition in test [1] was 3.81%; in test [2], 1.72%; in test [3], 1.58%; in test [4] it was 0.1%; in test [5] it was 5.23%; in test [6], 2.23%. Also, the inhibition in test [7] amounted to 6.32%.

On to `Oc1cccc(-c2nc(-c3ccccc3)[nH]c2-c2ccncc2)c1`, for which the inhibition in test [1] was 12.2%; in test [2], -4.12%; in test [3], 2.23%; in test [4], 4.13%; in test [5] it was 8.56%; in test [6], 4.27%. The inhibition in test [7] was 8.9%.

As to `C[C@@H](Oc1cc(-n2cnc3ccc(OC[C@@H](O)CO)cc32)sc1C(N)=O)c1ccccc1Cl`, the inhibition in test [1] was 5.77%; in test [2] it was 1.29%; in test [3], -0.05%; in test [4], 3.25%; in test [5] it was 17.3%; in test [6], 5.39%. Further, in test [7], the inhibition came to 28.7%.

As to `OCc1ccc(-c2nc(-c3ccccn3)c(-c3ccc4c(c3)OCO4)[nH]2)cc1`, the inhibition in test [1] was -7.97%; in test [2], -4.02%; in test [3] it was 2.42%; in test [4], 4.19%; in test [5] it was 6.97%; in test [6], 5.62%. Also, in test [7], the inhibition amounted to 9.65%.

For the molecule `COC(=O)c1ccc2c(c1)C(=Cc1cc(Br)c(O)c(Br)c1)C(=O)N2`, the inhibition in test [1] worked out at 42%; in test [2] it was 1.11%; in test [3], 2.79%; in test [4] it was 29.1%; in test [5] it was 88.5%; in test [6], 58.3%. In test [7], the inhibition was found to be 91.7%.

Turning to `CC(C)c1ccc2c(c1)NC(=O)/C2=N/Nc1ccc(S(N)(=O)=O)cc1`, the inhibition in test [1] is -0.41%; in test [2], 0.36%; in test [3], 0.49%; in test [4], -0.37%; in test [5], 9.75%; in test [6], 2.27%. In addition, the inhibition in test [7] is 11.5%.

In the case of `CCn1c(-c2nonc2N)nc2c(C#CC(C)(C)O)nc(OCCNC)cc21`, the inhibition in test [1] was 0.54%; in test [2], 2.16%; in test [3], 3.06%; in test [4], -2.14%; in test [5] it was 0.49%; in test [6] it was -0.46%. For the same molecule, in test [7], the inhibition turned out to be 2.51%.

Consider `c1ccc(Cc2nc3ccc(Nc4ncnc5ccccc45)cc3[nH]2)cc1`, for which the inhibition in test [1] was 8.44%; in test [2], -1.86%; in test [3] it was 1.52%; in test [4] it was 0.2%; in test [5] it was 4.18%; in test [6], 3.52%. Besides, the inhibition in test [7] came out at 9.17%.

As to `CN(C)c1cc2c(Nc3ccc4c(cnn4Cc4ccccc4)c3)ncnc2cn1`, the inhibition was 7.17% in test [1]; 3.11% in test [2]; 1.57% in test [3]; 3.31% in test [4]; 9.07% in test [5]; 3.44% in test [6]. Moreover, the inhibition in test [7] amounted to 8.03%.

Consider `O=C(Nc1ccc(Oc2ccc3[nH]c(NC(=O)c4ccco4)nc3c2)cc1)Nc1cc(C(F)(F)F)ccc1F`, for which the inhibition in test [1] was 39.9%; in test [2], -2.35%; in test [3], 0.94%; in test [4], 15.7%; in test [5], 15.8%; in test [6], 9.87%. Besides, the inhibition in test [7] worked out at 51.6%.

Regarding `Cc1ccc2c(c1)/C(=N/Nc1ccc(S(N)(=O)=O)cc1)C(=O)N2`, the inhibition in test [2] was 2.09%; in test [3] it was -0.03%; in test [4], 6.44%; in test [5], 13.1%; in test [6] it was 9.36%; in test [7], 46.2%.

Turning to `Nc1nccc(-c2c(-c3ccc(F)cc3)ncn2CCCN2CCOCC2)n1`, the inhibition in test [1] worked out at 2.86%; in test [2] it was 3.35%; in test [3], 2.13%; in test [4], 1.92%; in test [5], 1.82%; in test [6] it was 2.45%. Besides, the inhibition in test [7] turned out to be 2.14%.

In the case of `CN(C)C(=O)O[C@@H]1CN[C@@H](C#Cc2cc3ncnc(Nc4ccc(OCc5cccc(F)c5)c(Cl)c4)c3s2)C1`, the inhibition was determined as 2.83% in test [2]; 0.5% in test [3]; 0.07% in test [4]; 0.34% in test [5]; 1.22% in test [6]; 4.14% in test [7].

Turning to `CC(C)c1ccc(Nc2nccc(-c3cnn4ncccc34)n2)cc1`, the inhibition in test [1] is 2.26%; in test [2] it was -2.06%; in test [3], 1.84%; in test [4] it was 9.89%; in test [5], 17.9%; in test [6], 11.6%. The inhibition in test [7] came out at 44.5%.

Take `COc1ccc(-c2nn3ncccc3c2-c2ccnc(Nc3cccc(C(F)(F)F)c3)n2)cc1`: the inhibition was -0.7% in test [1]; 2.1% in test [2]; 1.92% in test [3]; 2.5% in test [4]; 2.68% in test [5]; 2.73% in test [6]. Further, in test [7], the inhibition is -0.13%.

Turning to `ON=C1CCc2cc(-c3nc(C4CCNCC4)[nH]c3-c3ccncc3)ccc21`, the inhibition is 10.2% in test [1]; 4% in test [2]; -0.27% in test [3]; 1.51% in test [4]; 2.68% in test [5]; 0.74% in test [6]. The inhibition in test [7] stood at 4.07%.

`O=C1Nc2ccccc2/C1=C/Nc1ccc2[nH]c(=O)[nH]c2c1`: the inhibition in test [1] was -0.47%; in test [2] it was 2.93%; in test [3], 2.88%; in test [4], 3.06%; in test [5], 14.1%; in test [6] it was 6.22%. The inhibition in test [7] was found to be 35%.
